An excerpt weighted towards active compounds, which were near 2.3% of everything screened.
NTR1 agonist: agonists of human NTR1, primary screen, imaging, U2OS cells, beta-arrestin-GFP, high content; activation, % at 20 µM; 330,000 compounds, 0.17% hits; NTR1-U2OS beta-arrestin-GFP spot imaging, agonist mode; Neurotensin receptor type 1 (Homo sapiens), P30989;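 active means activation at or above 40% of the spot to cytoplasm intensity ratio, with at least 20 cells analyzed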;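 further: 0% = DMSO without peptide and 100% = 100 nM NTR1 peptide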
m5-HT2A agonist: mouse Htr2a agonists via beta-arrestin recruitment, primary screen, cell-based, luminescence. CHO-K1 mHTR2A beta-arrestin complementation; percent of 30 µM serotonin response. activation, % at 7.6 µM. 360,000 compounds, 0.66% hits;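 active means activation above a run cutoff, the mean activation of all tested compounds plus 3 SD, cut at about 14% in these data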;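 further: 0% = plate median of compound wells and 100% = 30 µM serotonin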
Target sequence (P35363 whole entry, looked up): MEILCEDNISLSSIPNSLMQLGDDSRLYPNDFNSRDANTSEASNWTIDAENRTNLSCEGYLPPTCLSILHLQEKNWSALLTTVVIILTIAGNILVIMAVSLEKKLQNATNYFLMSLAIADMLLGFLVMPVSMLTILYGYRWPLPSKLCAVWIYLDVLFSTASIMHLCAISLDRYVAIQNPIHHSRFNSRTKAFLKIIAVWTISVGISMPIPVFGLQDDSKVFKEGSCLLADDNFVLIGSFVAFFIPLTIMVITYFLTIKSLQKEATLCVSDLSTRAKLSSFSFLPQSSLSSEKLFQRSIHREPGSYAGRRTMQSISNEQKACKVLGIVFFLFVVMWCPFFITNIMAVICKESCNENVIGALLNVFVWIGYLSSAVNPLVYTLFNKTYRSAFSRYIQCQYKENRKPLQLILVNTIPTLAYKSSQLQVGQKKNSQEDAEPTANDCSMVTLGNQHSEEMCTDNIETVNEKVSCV
Beta2AR agonist: beta2AR agonists driving receptor internalization, primary screen, cell-based, FAP fluorogen, flow cytometry | Beta-2 adrenergic receptor (Homo sapiens), P07550 | Am2.2-beta2AR cells | response, % (concentration not given with the values) | 340,000 compounds, 0.43% hits | AID 504454, 2011;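 active means response above a set limit, near 3 SD of response in nonfluorescent compounds, cut at about 42% in these data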
Granule exo inh: LAMP-1 surface exposure blockers, TALL-104 cells – cell-based, flow cytometry, MLPCN library, primary screen; inhibition, % at 10 µM; 360,000 compounds, 0.66% hits; TALL-104 LAMP-1 surface exposure; cells stimulated with thapsigargin and PMA; AID 651702, 2012;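 active means inhibition above about 55%, limit read from the data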
ABHD5 PLIN5 PPI: ABHD5-PLIN5 interaction inhibitors, primary screen, cell lysate, split luciferase complementation, luminescence; Perilipin-5 (Homo sapiens) + 1-acylglycerol-3-phosphate O-acyltransferase ABHD5 (Homo …; Split G. princeps luciferase complementation, 4 h; inhibition, % at 4 µM; 360,000 compounds, 0.78% hits; AID 602281, 2012;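 active means inhibition above the mean inhibition across every tested compound plus 3 SD, cut at about 22% in these data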;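 further: 0% = DMSO only wells and the 100% control is not disclosed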
OPRM1 ag: OPRM1 agonists via beta-arrestin recruitment, confirmation, counter-screen for mouse HTR2A agonist project, cell-based, luminescence, single concentration; U2OS OPRM1 beta-arrestin PathHunter; DMSO 0%, DAMGO 9.3 µM 100%; 2,300 compounds, 5.3% hits; shares compounds with m5-HT2A agonist; activation, % at 9.3 µM; AID 624380, 2012;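 active means mean activation above the mean of DMSO-only wells plus 3 SD, cut at about 0.5% in these data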
HTR2A ag conf: mouse HTR2A agonists, beta-arrestin recruitment, confirmation, cell-based, luminescence, CHO-K1 PathHunter, triplicate; shares compounds with m5-HT2A agonist; DMSO 0%, 30 µM serotonin 100%; activation, % at 7.6 µM; 2,300 compounds, 19% hits; AID 624381, 2012;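 active means mean activation across triplicates above the hit threshold derived in the original primary screen, cut at about 15% in these data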
An asterisk follows results filed as active; . = no result given.

SMILES | NTR1 agonist | m5-HT2A agonist | Beta2AR agonist | Granule exo inh | ABHD5 PLIN5 PPI | OPRM1 ag | HTR2A ag conf
COc1ccccc1CNC(=O)CN1C(=O)NC2(CCCc3sccc32)C1=O (configuration not stated) | -2 | 1 | -11 | 11 | 1 | . | .
CCCC(=O)N1CC2(C)CN(C(=O)CCC)CC(CCC)(C1)C2=O | 1 | 16* | -1 | -1 | -1 | -1 | -4
CCNC(=O)CN(CCc1ccccc1)S(=O)(=O)c1ccc(OC)cc1 | 0 | -1 | 0 | -1 | 2 | . | .
Cc1cccc(NC(=O)CSc2c3c(nc4ccccc24)CCC3)n1 | 0 | 3 | -5 | -1 | 1 | . | .
CC(=O)C1=C(O)C(=O)OC1c1ccc(Cl)cc1 (configuration not stated) | 1 | 16* | 2 | -1 | -1 | 0 | 0
COc1c(C)cc(C(=O)C2CCCN(C(=O)c3cc(C4CC4)[nH]n3)C2)cc1C (configuration not stated) | 0 | 0 | 1 | -6 | -9 | . | .
Cn1sc2ccccc2c1=O | . | -2 | . | 19 | 9 | . | .
COc1ccc(CC(=O)Nc2nc(-c3cc(OC)ccc3OC)cs2)cc1 | 7 | 0 | 15 | 1 | -4 | . | .
CS(=O)(=O)CCC(C(=O)OCc1ccc(Cl)cc1)N1C(=O)c2ccccc2C1=O (configuration not stated) | -2 | 17* | 6 | -1 | 9 | 0 | -3
Cc1nc2c(-c3ccc(F)cc3)c(C)nn2c(C)c1CCC(=O)Nc1ccccc1 | 4 | -5 | -8 | -4 | 6 | . | .
COc1ccc(CNC(=O)CN(C(=O)CCC(=O)Nc2ccccn2)c2ccc(C)cc2)cc1 | 0 | 30* | 1 | 4 | 12 | -1 | -5
COC(=O)[C@@]1(Sc2ccc(C)cc2)CC(=O)N[C@@H]1c1ccc(C(F)(F)F)cc1 | . | 15* | . | 1 | 0 | 0.8* | 3
C/C=C/C(=O)OCC(=O)Nc1nc2ccc(C)cc2s1 | -2 | 26* | -1 | -2 | -2 | -1 | -4
O=C(C[n+]1ccc2ccccc2c1)c1cccc2ccccc12 | -2 | -6 | 16 | 1 | 3 | . | .
CC(C)c1ccc(N(CC(=O)NC(C)(C)C)C(=O)CCC(=O)Nc2nccs2)cc1 | 0 | 29* | 1 | -16 | 1 | -1 | -3
Cc1nc2ccc(NS(=O)(=O)c3ccc(F)cc3F)cc2s1 | 0 | 22* | 17 | -1 | 0 | 0 | -3
Cc1ccc(S(=O)(=O)N2CC3C(=O)C[C@@H](c4ccccc4)N(S(=O)(=O)c4ccc(CCCOCCOCCNC(=O)OC(C)(C)C)cc4)C3CC2c2ccccc2)cc1 (some centres not stated) | . | 8 | . | -1 | 8 | . | .
O=C([C@@H]1Cc2ccccc2CN1)N1CCN(Cc2ccccc2)CC1 | -1 | -5 | 0 | 6 | 3 | . | .
COc1ccc2cc3c(N)nn(C(=O)Cc4ccccc4OC)c3nc2c1 | 11 | 5 | 10 | -6 | 3 | . | .
Cc1ccc(NC(=O)c2cccc(S(=O)(=O)N3CCc4ccccc4C3)c2)nc1 | 3 | 6 | -4 | -2 | 3 | . | .
Cc1ccc(S(=O)(=O)N2CCC(N3CCN(C)CC3)CC2)cc1Cl | -1 | -2 | -3 | 0 | 7 | . | .
CN(C)c1ccc(O)c2c1CC1CC3[C@@H](N(C)C)C(=O)C(C(N)=O)C(=O)[C@]3(O)C(=O)C1C2=O (some centres not stated) | -2 | 67* | 4 | -2 | -1 | 0 | 153*
C#CCN1c2ccccc2Sc2cccnc21 | 1 | 14 | 9 | -2 | 0 | . | .

Bioassay records deposited in PubChem BioAssay by several laboratories.
